Screens from PubChem.
HEK cytotox – HEK 293 cell cytotoxicity. actives 6.6% (n = 94,000). Potency, µM (titrated, usually from 115 µM), for inactives: at the top dose activity change, negative = cytotoxicity, usual class: inhibitors. HEK 293 viability, ATP luminescence (CellTiter-Glo), 48-72 h. AID 1345083; active means well fitted curve in the direction sought with a large enough effect; inconclusive means small, poorly fitted or top-dose-only effect, or another doubt; inactive means no such curve, though single readings can be large; an effect the other way counts as inactive or inconclusive; further: on the % scale 0 is the no-effect control and ±100 the full control effect; nearly all actives have a fitted effect of over 60% in size
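Luminescence from cellular ATP, measured with CellTiter-Glo, indicates HEK 293 viability. Cells plated at 250 cells/well are treated with compound for 48 or 72 hr at 37 degree Celsius before reagent addition.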
NPR1 antag – blocks ANP-stimulated signaling of human Npr1 receptor; P16066; Potency, µM (top dose mostly 46.3 µM), for inactives: top-dose activity change, negative = inhibition, most hits filed as inhibitors; HEK293 hNpr1 GloSensor cGMP, ANP-stimulated luminescence; actives 1.6% (n = 76,000); further: on the % scale 0 is the no-effect control and ±100 the full control effect; nearly all actives have a fitted effect of over 60% in size
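Compound pre-incubated 30 min at room temperature on GloSensor-loaded HEK293 cells stably carrying hNpr1 and the pGS-40F cGMP biosensor. Stimulation uses hNppA at 0.1 nM final; luminescence is taken at baseline and 20 min post-agonist.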
NIH3T3 tox – NIH 3T3 cell cytotoxicity. NIH 3T3 viability, CellTiter-Glo ATP luminescence, 48-72 h. Potency, µM (titrated, usually from 96.7 µM), for inactives: top-dose activity change, negative = cytotoxicity, most hits filed as inhibitors. actives 4.3% (n = 94,000). AID 1345082; active means well fitted curve in the direction sought with a large enough effect; inconclusive means small, poorly fitted or top-dose-only effect, or another doubt; inactive means no such curve, though single readings can be large; an effect the other way counts as inactive or inconclusive; further: on the % scale 0 is the no-effect control and ±100 the full control effect; nearly all actives have a fitted effect of over 55% in size
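First NIH 3T3 cells are plated at 400 cells/well; next compound is pinned in; then plates incubate 48 or 72 hr at 37 °C; finally CellTiter-Glo is added and luminescence read after 10 min.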
FLuc inh – Photinus pyralis luciferase inhibition | P08659 | purified P. pyralis luciferase, luminescence, biochemical | Potency, µM (top dose mostly 115 µM), hits mostly inhibitors | actives 2.5% (n = 76,000) | AID 1347043; active means well fitted curve in the direction sought with a large enough effect; inconclusive means small, poorly fitted or top-dose-only effect, or another doubt; inactive means no such curve, though single readings can be large; an effect the other way counts as inactive or inconclusive; further: on the % scale 0 is the no-effect control and ±100 the full control effect; nearly all actives have a fitted effect of over 65% in size
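Luminescence read by CCD imager after adding enzyme (10nM final) to wells holding compound, titrated in qHTS. Substrates 10uM each D-luciferin and ATP; buffer 50mM Tris acetate pH 7.5, 10mM Mg acetate, Tween-20, BSA.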
NPR1 antag cnf – confirmation of human Npr1 natriuretic peptide receptor antagonists. shares compounds with NPR1 antag. HEK293 hNpr1 cGMP GloSensor luminescence, ANP-stimulated. Potency, µM (highest dose often 57.6 µM), without a hit: at the top dose activity change, negative = inhibition, hits mostly inhibitors. actives 76% (n = 1,400); further: nearly all actives have a fitted effect of over 70% in size
NPR2 antag – selectivity test of Npr1 antagonists against human Npr2; AID 1347046; shares compounds with NPR1 antag; actives 67% (n = 1,400); Potency, µM (titrated, usually from 57.6 µM), for the others: at the highest dose activity change, negative = inhibition, actives largely listed as inhibitors; HEK293 hNpr2 GloSensor cGMP luminescence, CNP-stimulated; further: nearly all actives have a fitted effect of over 70% in size
FLuc inh counter – inhibits firefly luciferase, false Npr1 antagonist flag; purified FLuc enzyme, luminescence, Km substrate; actives 0.7% (n = 1,400); shares compounds with NPR1 antag; Potency, µM (top dose mostly 57.6 µM), inactives show top-dose activity change, negative = inhibition, usual class: inhibitors; active means well fitted curve in the direction sought with a large enough effect; inconclusive means small, poorly fitted or top-dose-only effect, or another doubt; inactive means no such curve, though single readings can be large; an effect the other way counts as inactive or inconclusive; further: 0% is about no effect
GloSensor cGMP – counter-screen for Npr1 antagonists: GloSensor control cell line | shares compounds with NPR1 antag | HEK293 GloSensor cGMP, SNP-stimulated, luminescence | actives 69% (n = 1,400) | Potency, µM (series often up to 57.6 µM), for the others: at the highest dose activity change, negative = inhibition, most hits filed as inhibitors; further: on the % scale 0 is the no-effect control and ±100 the full control effect; nearly all actives have a fitted effect of over 70% in size
An asterisk follows results filed as active; [ ] = remark or other dose. A selection: hits, their analogues and other compounds. The true share with any hit is near 11%. Unless noted, the call rests on the fitted dose curve. Potency means the concentration at half of the fitted maximal effect.

Results for O[C@H]1[C@H](NC2CCOCC2)[C@@H](C2CCCCC2)C[C@H]1O ?
HEK cytotox: -9%[230 µM]; NPR1 antag: 0%[70.6 µM]; NIH3T3 tox: -7%[230 µM]; FLuc inh: inactive

What do the screens show for `Cc1[nH]cnc1CN1C[C@H](c2ccc3c(c2)OCO3)[C@@H]2[C@H]1C1CCN2CC1`?
HEK cytotox: 1%; NPR1 antag: 8%; NIH3T3 tox: -9%; FLuc inh: inactive

What do the screens show for `COCCOCC(=O)N1[C@H]2CC[C@@H]1c1cnc(-c3ccc(F)cc3)nc1C2`?
HEK cytotox: -15%; NPR1 antag: -10%; NIH3T3 tox: inconclusive; FLuc inh: inactive

How did COc1cc2c(cc1OCC1CC1)NC(=O)C21CCN(C(=O)c2ccccc2)CC1 do in these assays?
HEK cytotox: inconclusive; NPR1 antag: 4%[70.6 µM]; NIH3T3 tox: inconclusive; FLuc inh: inactive

What do the screens show for `CCn1nccc1C(=O)N1[C@H]2CC[C@@H]1c1cnc(-c3ccccc3)nc1C2`?
HEK cytotox: inconclusive; NPR1 antag: 13µM*; NIH3T3 tox: -39%; FLuc inh: inactive; NPR1 antag cnf: 17µM*; NPR2 antag: 22µM*; FLuc inh counter: 2%; GloSensor cGMP: 15µM*

How did C#C[C@H]1CN2CC[C@H]1C[C@@H]2COC(=O)NCCC do in these assays?
HEK cytotox: inconclusive; NPR1 antag: 0%[70.6 µM]; NIH3T3 tox: -29%[230 µM]; FLuc inh: inactive

How did O=C(Cc1ccc(Cl)cc1)N1Cc2ccccc2CC2(CCCN2CC2CCNC2)C1 (stereo not given) do in these assays?
HEK cytotox: 28µM*; NIH3T3 tox: 16µM*; NPR1 antag cnf: 22µM*; NPR2 antag: 6.1µM*; FLuc inh counter: 1%; GloSensor cGMP: -1%

How did CCCS(=O)(=O)N1[C@H]2CC[C@@H]1c1cnc(-c3ccc(F)cc3)nc1C2 do in these assays?
HEK cytotox: inconclusive; NPR1 antag: 18µM*; NIH3T3 tox: inconclusive; FLuc inh: inactive; NPR1 antag cnf: 17µM*; NPR2 antag: 19µM*; FLuc inh counter: -4%; GloSensor cGMP: 14µM*

What do the screens show for `COc1cc2c(cc1OCc1ccc(Cl)cc1)N(Cc1ccccc1)CC21CCN(C(C)=O)CC1`?
HEK cytotox: inconclusive; NPR1 antag: -21%; NIH3T3 tox: inconclusive; FLuc inh: inactive

How did COc1ccccc1C(=O)N1[C@H]2CC[C@@H]1c1cnc(-c3ccc(F)cc3)nc1C2 do in these assays?
HEK cytotox: inconclusive; NPR1 antag: 8.9µM*; NIH3T3 tox: inconclusive; FLuc inh: inactive; NPR1 antag cnf: 17µM*; NPR2 antag: 15µM*; FLuc inh counter: 0%; GloSensor cGMP: 12µM*

How did O=C(c1ccsc1)N1[C@H]2CC[C@@H]1c1cnc(-c3ccc(F)cc3)nc1C2 do in these assays?
HEK cytotox: 40µM*; NPR1 antag: 8.9µM*; NIH3T3 tox: -37%; FLuc inh: inactive; NPR1 antag cnf: 14µM*; NPR2 antag: 11µM*; FLuc inh counter: -2%; GloSensor cGMP: 12µM*

What do the screens show for `CC(C)(C)c1cn(C[C@H]2CC3CCN2C[C@@H]3C(=O)Nc2nccs2)nn1` (stereo not given in full)?
HEK cytotox: inconclusive; NPR1 antag: 2%[70.6 µM]; NIH3T3 tox: -15%[174 µM]; FLuc inh: inactive

How did O=C(CC1CCCC1)N1[C@H]2CC[C@@H]1c1cnc(-c3ccc(F)cc3)nc1C2 do in these assays?
HEK cytotox: inconclusive; NPR1 antag: 4µM*; NIH3T3 tox: -24%; FLuc inh: inactive; NPR1 antag cnf: 4.3µM*; NPR2 antag: 6.1µM*; FLuc inh counter: -1%; GloSensor cGMP: 4.3µM*
